The record followed here is PubChem BioAssay.

Records with an inconclusive call do not appear. The source made the active and inactive calls. Unless noted, no cut-off is given here; in the data, nearly all actives have AC50 up to about 26 µM.

Assay [1] is described as follows: viability loss in pontine glioma line – cell-based, SU-DIPG-XVII, MIPE5.0, CellTiter-Glo, qHTS, dose response (AID 1347060).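 Note: cells exposed to compound for 48 hours before viability readout.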 Conditions: CellTiter-Glo ATP luminescence.
Assay [2] can be described thus: viability loss in pontine glioma line – cell-based, SU-DIPG-XXV, MIPE5.0, CellTiter-Glo, qHTS, dose response (AID 1347065).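 Note: cells exposed to compound for 48 hours before ATP readout.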 To be noted: CellTiter-Glo ATP luminescence.
A short description of assay [3]: JHH-DIPG-1 glioma cell viability, MIPE5.0 library, CellTiter-Glo luminescence, qHTS (AID 1347067).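 Note: cells exposed to compound for 48 hours before readout.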 To be noted: JHH-DIPG-1 glioma viability, CellTiter-Glo ATP luminescence. For orientation: ATP-based viability assays read luminescence as a measure of living cells.
Assay [4] in a line: growth inhibition of DIPG cells – cell-based, MIPE5.0 library, qHTS (AID 1347068; cut-off not given, nearly all actives have IC50 up to about 30 µM;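 note: cells exposed to compound for 48 hours before viability readout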). To be noted: SU-DIPG-XXV viability.
Assay [5] in a line: viability loss with induced miR-34 in A549 – imaging, A549 dox-inducible miR-34, nuclei and caspase counts, primary screen (AID 1347080;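 active = compounds whose cell count with miR-34 switched on is under 0.7 times the count with it off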). Conditions: A549 miR-34 inducible, Hoechst nuclei count, 48 h.
A short description of assay [6]: MELAS cybrid and Rieske KO viability enhancers – cell-based, MELAS cybrids, Rieske KO mouse fibroblasts, CellTiter-Glo, primary screen (AID 1508586;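 active = mean z-score across replicates of 1.96 or higher in either the MELAS or the Rieske mutant cell line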;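 note: z relative to plate mean and SD of compound and empty wells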). Conditions: low glucose.

Take `Cc1cc(N2CCOCC2)ccc1Nc1nc(NC2CCCCC2)c2[nH]cnc2n1`: the AC50 – broadly, the concentration at which the activity in the assay is half-maximal – in assay [1] was 2.35 µM (active); in assay [2] it was 7.42 µM (active); in assay [3] it was 14.8 µM (active). The IC50 (usually the concentration that inhibits the measured activity by half) in assay [4] is 20.9 µM (active). The fold change in assay [5] (stronger effect = lower value, cell number ratio, induced over uninduced) was 0.907 (inactive); in assay [5] (measured here: relative caspase fold change +Dox/-Dox), 0.505. In addition, the cell count in assay [5] (measured here: total cells with miR-34 induction, stronger effect = lower value) came to 3720; in assay [5] (measured here: total cells without miR-34 induction), 4100. The z-score in assay [6] (MELAS cybrid survival, CellTiter-Glo 48 h, stronger effect = higher value) is -0.538 (inactive); in assay [6] (Rieske KO mouse fibroblast survival, CellTiter-Glo 72 h) it was -2.79.
